# Reference: the supplement of paper PMC8728848
# The full list was thinned out, with the strongest signals kept by preference.
# Columns and labels:
# Experiment in all cases: glycan array binding signal (z-score within array); higher = stronger binding
# Details in all cases: glycan notation: IUPAC condensed, linker removed
# [1] = tested on: Neu5Ac(a2-8)Neu5Ac(a2-3)Gal(b1-4)Glc
# How it was run: (§1)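 Glycan array binding is given as a within-array Z-score, which can be read as non-binding when negative. The arrays, 3228 of them, came from the Consortium for Functional Glycomics database and were retained only where the protein sequence was available. Z-scores were averaged across arrays of the same protein sequence at different concentrations or buffers and across linkers.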
# [2] = tested on: Neu5Ac(a2-8)Neu5Ac(a2-8)Neu5Ac(a2-3)[GalNAc(b1-4)]Gal(b1-4)Glc
# How it was run: as §1
# [3] = tested on: Neu5Gc(a2-3)Gal(b1-3)[Fuc(a1-4)]GlcNAc
# How it was run: as §1
# [4] = tested on: Neu5Ac(a2-8)Neu5Ac(a2-3)[Gal(b1-3)GalNAc(b1-4)]Gal(b1-4)Glc
# How it was run: as §1
# [5] = tested on: Neu5Gc(a2-3)Gal(b1-3)GlcNAc
# How it was run: as §1
# [6] = tested on: Neu5Ac(a2-8)Neu5Ac(a2-8)Neu5Ac(a2-8)Neu5Ac(a2-8)Neu5Ac(a2-8)Neu5Ac(a2-8)Neu5Ac(a2-8)Neu5Ac
# How it was run: as §1
# [7] = tested on: Neu5Ac9Ac(a2-6)Gal(b1-4)GlcNAc
# How it was run: as §1
# [8] = tested on: Neu5Gc(a2-3)Gal(b1-4)GlcNAc
# How it was run: as §1
substance,measurement,setting,value
Actinohivin (Actinomycete K97),glycan array binding signal (z-score),[1],-0.163
same,glycan array binding signal (z-score),[2],-0.14
same,glycan array binding signal (z-score),[3],-0.168
AgI/II Vhelical-GFP (Streptococcus mutans),glycan array binding signal (z-score),[4],0.136
same,glycan array binding signal (z-score),[5],0.551
"SiiE (Salmonella typhimurium), A0A0H3NVH0",glycan array binding signal (z-score),[2],-0.437
"MIC3-MAR5 (Eimeria tenella), B6VCV4",glycan array binding signal (z-score),[6],-0.75
"MIC3-MAR1b (Eimeria tenella), B6VCV4",glycan array binding signal (z-score),[6],-0.531
"GspB (Streptococcus gordonii), Q939N5",glycan array binding signal (z-score),[7],2.97
LcI (Legionella pneumophila),glycan array binding signal (z-score),[7],0.198
"SpGH101 (Streptococcus pneumoniae), Q8DR60",glycan array binding signal (z-score),[8],-0.177
AgI/IIC123-GFP (Streptococcus mutans),glycan array binding signal (z-score),[8],-0.472
